Laboratory results reported in PubChem BioAssay AID1159580 (chemical genetic matrix, 2015).
Screen size: about 5,500 compounds; about 2,000 (36%) were called active. About 18% were inconclusive and are not listed. This is one part of the list. Unmarked numbers belong to inactive results. Rule as the data show it: active = normalized growth mostly below about 0.91 (no sharp cut-off); inconclusive = no clear call, values can overlap the other calls; inactive = mostly above about 0.92.

Experiment: chemical genetic growth profiling, strain panel (AID 1159580);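 also: tested at 20 µM; growth read once vehicle control cultures reached saturation at 30 °C; 1 = growth at the plate median or of vehicle wells; lower values mean less growth of the strain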
Details: growth OD

In the case of `CC(=O)Oc1cc(-c2coc3cc(OC(C)=O)c(OC(C)=O)c(OC(C)=O)c3c2=O)cc(OC(C)=O)c1OC(C)=O`, the normalized growth (S. cerevisiae deletion strains, locus YKL009W, strain mrt4, hits give low values) is reported as 1.05, the normalized growth (S. cerevisiae deletion strains, locus YKL068W, hits give low values) is reported as 1.01 and the normalized growth (S. cerevisiae deletion strains, locus YKL085W, strain MDH1 (second series), hits give low values) is reported as 1.01. The normalized growth (S. cerevisiae deletion strains, locus YKL085W, strain MDH1, hits give low values) was 1.01, the normalized growth (S. cerevisiae deletion strains, locus YKL160W, strain elf1, hits give low values) was 0.926 and the normalized growth (S. cerevisiae deletion strains, locus YKL190W, strain CNB1, hits give low values) was 0.888 (active). For the same compound, the normalized growth (S. cerevisiae deletion strains, locus YKR001C, strain vps1, hits give low values) was 0.962, the normalized growth (S. cerevisiae deletion strains, locus YKR026C, strain gcn3, hits give low values) was 0.979 and the normalized growth (S. cerevisiae deletion strains, locus YKR091W, strain srl3, hits give low values) was 0.985. For the same compound, the normalized growth (S. cerevisiae deletion strains, locus YLL001W, strain dnm1, hits give low values) was 0.918, the normalized growth (S. cerevisiae deletion strains, locus YLL026W, hits give low values) was 0.966 and the normalized growth (S. cerevisiae deletion strains, locus YLL041C, strain sdh2, hits give low values) was 0.967. The normalized growth (S. cerevisiae deletion strains, locus YLR027C, strain aat2, hits give low values) was 0.964, the normalized growth (S. cerevisiae deletion strains, locus YLR039C, strain RIC1, hits give low values) was 0.635 (active) and the normalized growth (S. cerevisiae deletion strains, locus YLR058C, strain SHM2, hits give low values) was 0.272 (active). It also gave a normalized growth (S. cerevisiae deletion strains, locus YLR102C, strain apc9, hits give low values) of 1.03, a normalized growth (S. cerevisiae deletion strains, locus YLR113W, strain HOG1, hits give low values) of 1.11 and a normalized growth (S. cerevisiae deletion strains, locus YLR221C, strain rsa3, hits give low values) of 0.911. The normalized growth (S. cerevisiae deletion strains, locus YLR258W, strain gsy2, hits give low values) was 0.963, the normalized growth (S. cerevisiae deletion strains, locus YLR262C, strain YPT6 (second series), hits give low values) was 0.887 and the normalized growth (S. cerevisiae deletion strains, locus YLR262C, strain YPT6, hits give low values) was 0.89. The normalized growth (S. cerevisiae deletion strains, locus YLR268W, strain sec22, hits give low values) was 0.889, the normalized growth (S. cerevisiae deletion strains, locus YLR320W, strain mms22, hits give low values) was 0.9 and the normalized growth (S. cerevisiae deletion strains, locus YLR342W, strain FKS1 (second series), hits give low values) was 0.659 (active). For the same compound, the normalized growth (S. cerevisiae deletion strains, locus YLR342W, strain FKS1, hits give low values) was 0.904 (active), the normalized growth (S. cerevisiae deletion strains, locus YLR357W, strain rsc2, hits give low values) was 0.77 (active) and the normalized growth (S. cerevisiae deletion strains, locus YLR370C, strain arc18, hits give low values) was 0.909 (active). The normalized growth (S. cerevisiae deletion strains, locus YLR371W, strain rom2, hits give low values) was 0.801 (active), the normalized growth (S. cerevisiae deletion strains, locus YLR384C, strain iki3, hits give low values) was 0.965 and the normalized growth (S. cerevisiae deletion strains, locus YLR418C, strain cdc73, hits give low values) was 0.782 (active). For the same compound, the normalized growth (S. cerevisiae deletion strains, locus YML016C, strain PPZ1, hits give low values) was 0.71 (active), the normalized growth (S. cerevisiae deletion strains, locus YML032C, strain rad52, hits give low values) was 0.83 (active) and the normalized growth (S. cerevisiae deletion strains, locus YML120C, strain ndi1, hits give low values) was 0.898 (active). The normalized growth (S. cerevisiae deletion strains, locus YML124C, strain tub3, hits give low values) was 1, the normalized growth (S. cerevisiae deletion strains, locus YMR058W, strain fet3, hits give low values) was 0.698 (active) and the normalized growth (S. cerevisiae deletion strains, locus YMR078C, strain ctf18, hits give low values) was 1.01. The normalized growth (S. cerevisiae deletion strains, locus YMR125W, strain sto1, hits give low values) was 1.03, the normalized growth (S. cerevisiae deletion strains, locus YMR129W, hits give low values) was 0.98 and the normalized growth (S. cerevisiae deletion strains, locus YMR205C, strain PFK2, hits give low values) was 0.896. The normalized growth (S. cerevisiae deletion strains, locus YMR223W, strain ubp8, hits give low values) was 0.938, the normalized growth (S. cerevisiae deletion strains, locus YMR231W, strain pep5, hits give low values) was 0.924 (active) and the normalized growth (S. cerevisiae deletion strains, locus YMR263W, strain SAP30, hits give low values) was 0.734 (active). The normalized growth (S. cerevisiae deletion strains, locus YMR307W, strain GAS1, hits give low values) was 0.67, the normalized growth (S. cerevisiae deletion strains, locus YNL067W, strain RPL9B, hits give low values) was 0.848 (active) and the normalized growth (S. cerevisiae deletion strains, locus YNL071W, strain lat1, hits give low values) was 0.979. The normalized growth (S. cerevisiae deletion strains, locus YNL183C, strain NPR1, hits give low values) was 0.988, the normalized growth (S. cerevisiae deletion strains, locus YNL209W, strain ssb2, hits give low values) was 0.785 (active) and the normalized growth (S. cerevisiae deletion strains, locus YNL233W, strain BNI4, hits give low values) was 0.824 (active). For the same compound, the normalized growth (S. cerevisiae deletion strains, locus YNL248C, strain rpa49, hits give low values) was 0.945, the normalized growth (S. cerevisiae deletion strains, locus YNL250W, strain rad50, hits give low values) was 1.06 and the normalized growth (S. cerevisiae deletion strains, locus YNL271C, strain bni1, hits give low values) was 1.01. It also gave a normalized growth (S. cerevisiae deletion strains, locus YNL298W, strain CLA4, hits give low values) of 0.998, a normalized growth (S. cerevisiae deletion strains, locus YNL307C, strain MCK1, hits give low values) of 1.02 and a normalized growth (S. cerevisiae deletion strains, locus YNL322C, strain KRE1 (second series), hits give low values) of 0.972. The normalized growth (S. cerevisiae deletion strains, locus YNL322C, strain KRE1, hits give low values) was 0.767 (active), the normalized growth (S. cerevisiae deletion strains, locus YNR049C, strain mso1, hits give low values) was 0.979 and the normalized growth (S. cerevisiae deletion strains, locus YNR052C, strain pop2, hits give low values) was 0.658 (active). For the same compound, the normalized growth (S. cerevisiae deletion strains, locus YOL012C, strain htz1) was 0.316, the normalized growth (S. cerevisiae deletion strains, locus YOL147C, strain pex11, hits give low values) was 0.694 (active) and the normalized growth (S. cerevisiae deletion strains, locus YOR001W, strain rrp6, hits give low values) was 0.859 (active). For the same compound, the normalized growth (S. cerevisiae deletion strains, locus YOR061W, strain CKA2, hits give low values) was 0.887 (active), the normalized growth (S. cerevisiae deletion strains, locus YOR069W, strain VPS5, hits give low values) was 0.904 (active) and the normalized growth (S. cerevisiae deletion strains, locus YOR070C, strain gyp1, hits give low values) was 0.937. For the same compound, the normalized growth (S. cerevisiae deletion strains, locus YOR080W, strain dia2, hits give low values) was 0.899 (active), the normalized growth (S. cerevisiae deletion strains, locus YOR083W, strain WHI5, hits give low values) was 0.908 and the normalized growth (S. cerevisiae deletion strains, locus YOR106W, strain vam3, hits give low values) was 0.778 (active). The normalized growth (S. cerevisiae deletion strains, locus YOR136W, strain idh2, hits give low values) was 1, the normalized growth (S. cerevisiae deletion strains, locus YOR144C, strain elg1, hits give low values) was 0.797 (active) and the normalized growth (S. cerevisiae deletion strains, locus YOR184W, strain ser1, hits give low values) was 0.905. The normalized growth (S. cerevisiae deletion strains, locus YOR231W, strain MKK1, hits give low values) was 1.05, the normalized growth (S. cerevisiae deletion strains, locus YOR265W, strain rbl2, hits give low values) was 0.946 and the normalized growth (S. cerevisiae deletion strains, locus YOR270C, strain vph1, hits give low values) was 0.564 (active). For the same compound, the normalized growth (S. cerevisiae deletion strains, locus YOR290C, strain snf2, hits give low values) was 0.322 (active), the normalized growth (S. cerevisiae deletion strains, locus YOR316C, strain cot1, hits give low values) was 1.02 and the normalized growth (S. cerevisiae deletion strains, locus YPL051W, strain arl3, hits give low values) was 0.847 (active). For the same compound, the normalized growth (S. cerevisiae deletion strains, locus YPL055C, strain LGE1, hits give low values) was 0.751 (active), the normalized growth (S. cerevisiae deletion strains, locus YPL078C, strain atp4, hits give low values) was 0.772 (active) and the normalized growth (S. cerevisiae deletion strains, locus YPL106C, strain sse1, hits give low values) was 0.869. For the same compound, the normalized growth (S. cerevisiae deletion strains, locus YPL240C, strain hsp82, hits give low values) was 0.961, the normalized growth (S. cerevisiae deletion strains, locus YPL256C, strain CLN2, hits give low values) was 1.12 and the normalized growth (S. cerevisiae deletion strains, locus YPR119W, strain clb2, hits give low values) was 1.03. It also gave a normalized growth (S. cerevisiae deletion strains, locus YPR141C, strain kar3, hits give low values) of 1.03, a normalized growth (S. cerevisiae deletion strains, locus YPR163C, strain tif3, hits give low values) of 0.989 and a normalized growth (S. cerevisiae deletion strains, locus YPR167C, strain met16, hits give low values) of 0.953. The normalized growth (S. cerevisiae deletion strains, strain wtn01, hits give low values) was 0.882 (active) and the normalized growth (S. cerevisiae strains, strain wild type, hits give low values) was 0.75 (active).
